According to PubChem BioAssay (NCATS):
Records with an inconclusive call do not appear. The source made the active and inactive calls. Calls follow the shape of the dose curve; as a rule, active = well fitted curve in the direction sought with a large enough effect; inconclusive = small, poorly fitted or top-dose-only effect, or another doubt; inactive = no such curve, though single readings can be large; an effect the other way counts as inactive or inconclusive.

Columns and labels:
[1] = Cell Viability - LYMP2-004 (AID 966); also: nearly all actives have a fitted effect of over 65% in size
In short: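 Luminescent ATP read-out (CellTiter-Glo, 30 min RT) after 24 hr compound exposure at 37 C; 2500 lymphoblastoid cells/well, complete medium. Decrease in ATP = cytotoxicity; AC50 from standard Hill model.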

[2] = Cell Viability - LYMP2-005 (AID 967); also: series mostly up to about 92 µM
In short: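 LYMP2-005 human lymphoblastoid cells (2500/well) were treated with compounds for 24 h at 37 C. Intracellular ATP was then measured by CellTiter-Glo luminescence after 30 min at room temperature. AC50 values came from Hill-equation fits of qHTS concentration-response data.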

[3] = Cell Viability - LYMP2-009 (AID 968); also: series mostly up to about 92 µM; nearly all actives have a fitted effect of over 55% in size
[4] = Cell Viability - LYMP2-011 (AID 969);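 also: cells exposed to compound for 24 hours; nearly all actives have a fitted effect of over 60% in size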
In short: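 Luminescent ATP read-out (CellTiter-Glo, 30 min RT) after 24 hr compound exposure at 37 C in human lymphoblastoid cells, 2500 cells/well. Decreasing ATP indicates cytotoxicity; AC50 from standard Hill fit.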

[5] = Cell Viability - LYMP2-013 (AID 970); also: series mostly up to about 92 µM; nearly all actives have a fitted effect of over 55% in size
In short: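 CellTiter-Glo luminescence (cellular ATP) read after 30 min at RT. Cells: human lymphoblastoid line, 2500/well, 24 hr compound exposure at 37 C. Tetraoctylammonium bromide positive control; AC50 via standard Hill fit of qHTS titrations.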

[6] = Cell Viability - LYMP2-015 (AID 971); also: nearly all actives have a fitted effect of over 55% in size
In short: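 qHTS cytotoxicity: 2500 cells/well, 5 hr 37 C, compound 24 hr 37 C, CellTiter-Glo 30 min RT, luminescence. Loss of ATP = toxicity; AC50 via standard Hill fit.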

[7] = Cell Viability - LYMP2-017 (AID 972);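 also: series mostly up to about 92 µM; cells exposed to compound for 24 hours at 37 °C; nearly all actives have a fitted effect of over 55% in size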
In short: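 Luminescent ATP read-out (CellTiter-Glo, 30 min RT) reports viable cell number. Cells: human lymphoblastoid line, 2500 per well, 5 hr preincubation, 24 hr compound exposure at 37 C. AC50 is derived from qHTS concentration-response data using the standard Hill model.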

[8] = Cell Viability - LYMP2-019 (AID 973); also: nearly all actives have a fitted effect of over 55% in size
In short: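 qHTS, 1536-well; 2500 cells/well; 5 hr pre-incubation, 24 hr compound exposure, 37 C; CellTiter-Glo added, 30 min RT; luminescence read; AC50 via standard Hill equation.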

[9] = Cell Viability - LYMP2-023 (AID 975)
In short: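 CellTiter-Glo luminescence after 30 min at room temperature; decrease in intracellular ATP reflects toxicity. Cells: human lymphoblastoid line, 2500/well, 24 hr compound exposure at 37 C. AC50 fitted to standard Hill equation from concentration-response.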

[10] = Cell Viability - LYMP2-021 (AID 974)
In short: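 ATP luminescence (CellTiter-Glo, 30 min RT) after 24 h compound exposure at 37 C; 2500 human lymphoblastoid cells/well, 5 h settle beforehand. Cytotoxicity = concentration-dependent ATP drop, AC50 by Hill fit.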

Measured: Potency

CCCCCCO
not listed: [10]
inactive: all other assays above

Cc1ccccc1C(=O)O
not listed: [10]
inactive: all other assays above

CCCOCC(C)O (centres undefined)
not listed: [7] | [9]
inactive: all other assays above

O=C1OC(=O)c2c(Cl)c(Cl)c(Cl)c(Cl)c21
not listed: [10]
inactive: all other assays above

O=C1CCCCC1
not listed: [10]
inactive: all other assays above

CC(C)(C)OC=O
not listed: [8] | [10]
inactive: all other assays above

O=C(O)c1ccccc1[N+](=O)[O-]
not listed: [7]
inactive: all other assays above

Cc1cccc(C)c1O
not listed: [10]
inactive: all other assays above

Cc1cccc(Br)c1
inactive: all assays above

N#Cc1ccccc1
not listed: [10]
inactive: all other assays above

Fc1ccccc1
not listed: [10]
inactive: all other assays above

Cc1cccc(C(=O)O)c1[N+](=O)[O-]
not listed: [10]
inactive: all other assays above

CCNc1cc(O)ccc1C
not listed: [7]
inactive: all other assays above

CCN(C(=O)N(CC)c1ccccc1)c1ccccc1
not listed: [10]
inactive: all other assays above

Oc1c(Cl)ccc(Cl)c1Cl
not listed: [7]
inactive: all other assays above

C/C=C1\CC2C=CC1C2 (centres undefined)
not listed: [7]
inactive: all other assays above

O=C(Cl)c1cccc([N+](=O)[O-])c1
not listed: [7]
inactive: all other assays above

C=Cc1ccc(C=C)cc1
not listed: [7]
inactive: all other assays above

CC(=O)c1ccccc1[N+](=O)[O-]
not listed: [10]
inactive: all other assays above

Cc1c(N)cccc1[N+](=O)[O-]
not listed: [4] | [10]
inactive: all other assays above

Cc1cc(C(=O)O)ccc1[N+](=O)[O-]
not listed: [4]
inactive: all other assays above

NC(=O)/N=N/C(N)=O
not listed: [5]
inactive: all other assays above

O=CNc1ccccc1
not listed: [4] | [9]
inactive: all other assays above

CCOC(=O)OCC
not listed: [4] | [7]
inactive: all other assays above

CCOC(=O)C(C)C(C)=O (centres undefined)
not listed: [7]
inactive: all other assays above

Cc1cc([N+](=O)[O-])ccc1N
not listed: [4]
inactive: all other assays above

C/C=C(/C)C#N
not listed: [4]
inactive: all other assays above

Nc1ccc(F)cc1F
not listed: [7]
inactive: all other assays above

ON=C1CCCCC1
not listed: [6]
inactive: all other assays above

CC(C)c1ccccc1
not listed: [4]
inactive: all other assays above

Cc1cc(C)cc([N+](=O)[O-])c1
not listed: [4] | [10]
inactive: all other assays above

O=C(O)c1ccc(CO)o1
not listed: [7] | [8] | [10]
inactive: all other assays above

CC(=O)OCc1ccco1
not listed: [7]
inactive: all other assays above

C[C@@H]1CC2(OC3C[C@@]4(C)C5=CC[C@H]6C(C)(C)C(O[C@@H]7OC[C@@H](O)[C@H](O)[C@H]7O)CC[C@@]67C[C@@]57CC[C@]4(C)C31)OC(O)C1(C)OC21 (some centres undefined)
not listed: [4]
inactive: all other assays above

C=CCOC(=O)CCCCCCCC
not listed: [6]
inactive: all other assays above

CC=C(Cl)Cl
not listed: [4]
inactive: all other assays above

Nc1ccc([N+](=O)[O-])c(N)c1
not listed: [7]
inactive: all other assays above

CC(C)(C)OCC1CO1 (centres undefined)
not listed: [7] | [10]
inactive: all other assays above

O=C(O)c1ccccc1Cl
not listed: [7]
inactive: all other assays above

CN(C)CCCCl
not listed: [4]
inactive: all other assays above

C(=C/c1ccccc1)/c1ccccc1
not listed: [4]
inactive: all other assays above

CCN(Cc1ccccc1)c1ccccc1
not listed: [4] | [7]
inactive: all other assays above

O=[N+]([O-])c1ccc(CCO)cc1
inactive: [1] | [2] | [3] | [4] | [8] | [9]

C/C(C=O)=C/c1ccccc1
not listed: [6]
inactive: all other assays above

CCCCN(CCO)CCCC
not listed: [4] | [10]
inactive: all other assays above

COC(=O)CS
not listed: [4] | [10]
inactive: all other assays above

O=P(O)(OCc1ccccc1)OCc1ccccc1
not listed: [4] | [7]
inactive: all other assays above

OC/C(Br)=C(\Br)CO
not listed: [4]
inactive: all other assays above

C1CCCC1
not listed: [4]
inactive: all other assays above

C=C(C)C(=O)OCC(C)C
not listed: [4]
inactive: all other assays above

O=C(O[C@@H](C(=O)O)[C@@H](OC(=O)c1ccccc1)C(=O)O)c1ccccc1
not listed: [4] | [7] | [9]
inactive: all other assays above

NC(=O)c1cccc([N+](=O)[O-])c1
not listed: [7]
inactive: all other assays above

CN(C)c1cccc(O)c1
not listed: [7]
inactive: all other assays above

CCCC=O
not listed: [4]
inactive: all other assays above

BrC(Br)C(Br)Br
not listed: [4] | [9] | [10]
inactive: all other assays above

CC(C)CCOC(=O)/C=C/c1ccccc1
not listed: [4]
inactive: all other assays above

CCCCCCCCCCCCOCC1CO1 (centres undefined)
not listed: [4]
inactive: all other assays above

COc1ccc(OC)cc1
not listed: [4]
inactive: all other assays above

OC(CCl)CCl
not listed: [4]
inactive: all other assays above

COc1ccccc1[N+](=O)[O-]
not listed: [4] | [7] | [10]
inactive: all other assays above

CC(=C/C=C/C(C)=C/C=C/C=C(C)/C=C/C=C(C)/C=C/C(=O)O)/C=C/C(=O)O
not listed: [3]
inactive: all other assays above

Cc1cccc2cccnc12
not listed: [3] | [4]
inactive: all other assays above

OCCO
not listed: [3] | [9]
inactive: all other assays above
